Measurements published in PubChem BioAssay AID1422 (Emory University Molecular Libraries Screening Center, 2008).
Where “and” joins values, the source holds several entries; their conditions need not be identical. Equal entries are not always repeated. The campaign covered roughly 260,000 compounds. About 1,300 (0.5%) were called active. This is one part of a sample in which actives are shown more often than they occur.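 How the source made its calls: active means percent inhibition above 40 after rounding to a whole number; inactive means the rest.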 Where a structure was tested more than once in an assay, its records may differ in their call.

Target: Prostaglandin E2 receptor EP2 subtype (Homo sapiens) (UniProt P43116)
Sequence (P43116 whole entry, looked up): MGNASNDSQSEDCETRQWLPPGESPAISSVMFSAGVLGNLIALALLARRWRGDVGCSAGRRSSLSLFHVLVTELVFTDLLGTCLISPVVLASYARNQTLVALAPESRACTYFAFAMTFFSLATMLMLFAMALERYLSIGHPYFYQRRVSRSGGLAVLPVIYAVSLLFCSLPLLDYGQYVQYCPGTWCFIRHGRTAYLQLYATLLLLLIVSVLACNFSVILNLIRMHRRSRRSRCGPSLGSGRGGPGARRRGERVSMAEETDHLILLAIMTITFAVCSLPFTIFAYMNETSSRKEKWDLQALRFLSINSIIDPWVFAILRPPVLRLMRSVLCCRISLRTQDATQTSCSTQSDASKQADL
Test: human EP2 receptor antagonists, primary screen, TR-FRET cAMP, C6 glioma cells (AID 1422);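 further: rat C6 glioma host cells with rolipram phosphodiesterase inhibitor present; the protocol text gives 20 µM as final concentration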
Settings: C6 glioma cells expressing human EP2, cAMP TR-FRET; at 25 µM; stronger effect = higher value; cells stimulated with saturating PGE2

Q: With COc1ccc(NS(=O)(=O)c2ccc(NC(=O)C(C)(C(F)(F)F)C(F)(F)F)cc2)nn1 as the compound, how does the inhibition read?
A: 14.1% (inactive)

Q: With C[C@H]1O[C@@H](CC(=O)O)Cc2c1c(O)c1c(O)cc(-c3cc(=O)c4c(=O)c5c(c(=O)c=4c3=O)C[C@H](CC(=O)O)O[C@@H]5C)c(O)c1c2O as the compound, how does the inhibition read?
A: 41.5% (active)

Q: How did the inhibition turn out when O=C1c2cccc3cccc(c23)C(=O)N1c1ccc(N2C(=O)c3cccc4cccc(c34)C2=O)cc1 was run?
A: 9.96% (inactive)

Q: How did the inhibition turn out when CCN(CC)CCCN1C(=O)C(O)=C(C(=O)c2ccc(C)o2)C1c1ccccc1F (centres undefined) was run?
A: 13.9% (inactive)

Q: Cc1ccc(C2C3=C(Nc4[nH]n(-c5ccccc5)c(=O)c42)c2ccccc2C3=O)cc1 (centres undefined) was tested. Which inhibition did it give?
A: 10.2% (inactive)

Q: With Cc1nn(CC(=O)Nc2cccc3ncccc23)c(=O)c2ccccc12 as the compound, how does the inhibition read?
A: 6.79% (inactive)

Q: With O=c1oc2ccccc2cc1-c1csc(Nc2cccc(O)c2)n1 as the compound, how does the inhibition read?
A: 117% (active)

Q: COc1ccccc1CNC(=O)C1CCN(c2cnccn2)CC1 was tested. Which inhibition did it give?
A: 9.64% (inactive)

Q: How did the inhibition turn out when Cc1ccc2c(c1)C1CN(C)CCC1N2C(=S)Nc1ccc(Cl)cc1Cl (centres undefined) was run?
A: 15.3% (inactive)

Q: Which inhibition does the source give for Cc1ccc(C)c(N2C(=O)c3cccc4c(N(C)C)ccc(c34)C2=O)c1 here?
A: 8.88% (inactive)

Q: For COc1cc(C2C(C(=O)c3ccc(C)o3)=C(O)C(=O)N2Cc2cccnc2)ccc1O (centres undefined), which inhibition is on record?
A: -0.43% (inactive)

Q: How did the inhibition turn out when COc1ccccc1NC(=S)N(Cc1cc2cccc(C)c2[nH]c1=O)CC1CCCO1 (centres undefined) was run?
A: 15.9% (inactive)

Q: How did the inhibition turn out when CCN1CCN(C(=O)c2sc3ccccc3c2Cl)CC1 was run?
A: 9.4% (inactive)

Q: How did the inhibition turn out when N#CCN1CCN(c2ncnc3sc4c(c23)CCCC4)CC1 was run?
A: 12.8% (inactive)

Q: CN1CCN(C(c2ccc(Cl)cc2)c2nnnn2Cc2ccco2)CC1 (centres undefined) was tested. Which inhibition did it give?
A: 13.3% (inactive)

Q: With CCc1ccc2nc3sc(C(=O)OC)c(N)c3cc2c1 as the compound, how does the inhibition read?
A: 11.6% (inactive)

Q: Which inhibition does the source give for CC1CCCCN1C(=O)CSc1nc(-c2ccccc2)cc(C(F)(F)F)n1 (centres undefined) here?
A: 12.9% (inactive)

Q: Which inhibition does the source give for Cc1ccccc1NC(=S)Nc1cccc([N+](=O)[O-])c1 here?
A: 10.2% (inactive)

Q: How did the inhibition turn out when CCn1c(C)cc2cc(NC(=O)CCCn3nc(C)cc3C)ccc21 was run?
A: 6.1% (inactive)

Q: With COc1ccc(-n2nnnc2SCC(=O)Nc2ccc(N(C)C)cc2)cc1 as the compound, how does the inhibition read?
A: 8.77% (inactive)

Q: Which inhibition does the source give for CNc1ncnc2c1ncn2[C@@H]1O[C@H](CO)[C@H](O)C1O (some centres undefined) here?
A: 13.5% (inactive)

Q: For COc1ccc(N(CC(=O)N2CCN(c3ccc(F)cc3)CC2)S(C)(=O)=O)cc1, which inhibition is on record?
A: 6.08% (inactive)

Q: With COc1ccccc1OCCNCC(O)COc1cccc2[nH]c3ccccc3c12 (centres undefined) as the compound, how does the inhibition read?
A: 15.7% (inactive) and 44.9% (active)

Q: For CN(C)S(=O)(=O)c1ccc(S(=O)(=O)N2CCN(c3ccccc3F)CC2)cc1, which inhibition is on record?
A: 15.4% (inactive)

Q: With CC(Nc1nc(N2CCN(CCO)CC2)nc2ccccc12)c1ccccc1 (centres undefined) as the compound, how does the inhibition read?
A: 7.4% (inactive)

Q: CC(=O)C(C)n1c(CN2CCC(C)CC2)nc2c1c(=O)n(C)c(=O)n2C (centres undefined) was tested. Which inhibition did it give?
A: 7.13% (inactive)

Q: For COc1ccc(C2(NC(=O)c3noc(C)c3Cn3cccn3)CCCCC2)cc1, which inhibition is on record?
A: 7.45% (inactive)

Q: Which inhibition does the source give for Cc1cc2ccccc2n1CCNC(=O)COc1ccc2ccccc2c1 here?
A: 73.2% (active)

Q: Cc1sc(NC(=O)Cn2c(=O)sc3ccccc32)c(C#N)c1C was tested. Which inhibition did it give?
A: 7.54% (inactive)

Q: Which inhibition does the source give for C(=N/N1CCN(c2ccccc2)CC1)/c1cccs1 here?
A: 6.51% (inactive)

Q: How did the inhibition turn out when OC[C@@H]1O[C@H](n2cnc3c(SCc4ccccc4)ncnc32)[C@H](O)[C@H]1O was run?
A: 48.2% (active)

Q: How did the inhibition turn out when Cc1ccc(C)c2[nH]c(=O)c(C(c3nnnn3Cc3ccc(F)cc3)N3CCc4ccccc4C3)cc12 (centres undefined) was run?
A: 6.97% (inactive)

Q: Which inhibition does the source give for CCn1cc(C(=O)N2CCC(n3c(C)nc4sc(C)c(C)c4c3=O)CC2)cn1 here?
A: -0.97% (inactive)

Q: Cc1cc2c(cc1C)NC1=C(N2)O[C@H](c2c[nH]c3ccc(COc4ccccc4)cc23)C1=O was tested. Which inhibition did it give?
A: 56.3% (active)

Q: How did the inhibition turn out when COc1ccc(C2(O)CCN(CCN3CCCCC3)CC2)c(OC)c1 was run?
A: 12.5% (inactive)

Q: Cc1ccccc1C(=O)Nc1ccc(N2CCCCCC2)cc1 was tested. Which inhibition did it give?
A: -0.3% (inactive)

Q: With Cc1nnc2sc(-c3ccc(NC(=O)c4ccc(Br)o4)cc3)nn12 as the compound, how does the inhibition read?
A: 15% (inactive)

Q: For Cc1c(O)c(Br)c(C)c(O)c1Br (tested in a mixture with another compound), which inhibition is on record?
A: 105% (active)

Q: For Cc1cccc2cc(CN(Cc3cccs3)C(=O)Nc3ccc(Cl)cc3)c(=O)[nH]c12, which inhibition is on record?
A: 6.58% (inactive)

Q: For C/C(=N/Nc1nc(-c2ccccc2)c(CC(=O)O)s1)c1ccccc1, which inhibition is on record?
A: 11.6% (inactive)

Q: With Cc1ccc2[nH]c(=O)c(CN(Cc3ccccc3Cl)C(=O)N3CCCC3)cc2c1 as the compound, how does the inhibition read?
A: 11.3% (inactive)

Q: Which inhibition does the source give for CC(Sc1nnc(-c2cccnc2)n1-c1ccccc1)C(=O)Nc1ccc(N)cc1 (centres undefined) here?
A: 14.6% (inactive)

Q: For Cc1cccc(N(CC(=O)NC2CCCC2)C(=O)c2snc(C(=O)NC3CCCCC3)c2N)c1C, which inhibition is on record?
A: 13.6% (inactive)

Q: Which inhibition does the source give for Cc1nn(C)cc1S(=O)(=O)N(Cc1ccncc1)C1CC1 here?
A: 7.77% (inactive)

Q: Which inhibition does the source give for CC(=O)Nc1ccc(S(=O)(=O)Nc2nc(-c3ccc(C(C)(C)C)cc3)cs2)cc1 here?
A: 4.4% (inactive)

Q: With O=C(O)c1nn(-c2ccc(Cl)cc2)c2c1C(=O)c1ccccc1C2=O as the compound, how does the inhibition read?
A: 42.4% (active)

Q: For CCOC(=O)c1c(-c2ccc(C)cc2C)csc1NC(=O)CSc1nnnn1C, which inhibition is on record?
A: 44.2% (active)

Q: For Cc1nc(NC(=O)c2sc3nc4c(C)cccc4cc3c2N)sc1C, which inhibition is on record?
A: 19.7% (inactive)

Q: How did the inhibition turn out when C=CCOc1cccc(C2C(C(=O)c3ccc(C)o3)=C(O)C(=O)N2c2nnc(C)s2)c1 (centres undefined) was run?
A: 45.8% (active)

Q: How did the inhibition turn out when Cc1ccc2c(c1)C(O)CC1(CCN(CC(O)c3ccc(F)c(F)c3)CC1)O2 (centres undefined) was run?
A: 8.77% (inactive)

Q: With CC(C)(C)NC(=O)Cn1nnc(-c2ccc(N)cc2)n1 as the compound, how does the inhibition read?
A: 7.5% (inactive)

Q: With O=C(CN1N=C(c2ccccc2)Cn2c(cc3sccc32)C1=O)NCC1CCCO1 (centres undefined) as the compound, how does the inhibition read?
A: 4.16% (inactive)

Q: Which inhibition does the source give for Cc1nnc(NC(=O)CN2CCN(C3CCCCC3)CC2)s1 here?
A: 13.3% (inactive)

Q: How did the inhibition turn out when O=C(CN1CCC(n2nnc3cc(F)ccc32)CC1)Nc1cccc(F)c1 was run?
A: 10.2% (inactive)

Q: Cc1ccc2cc(CN(Cc3cccs3)Cc3nnnn3Cc3ccco3)c(=O)[nH]c2c1 was tested. Which inhibition did it give?
A: 12.8% (inactive)

Q: Which inhibition does the source give for Oc1c(Cl)cc(Cl)c(Cl)c1Cc1c(O)c(Cl)cc(Cl)c1Cl here?
A: 113% (active) and 18.5% (inactive)

Q: With CCOc1ccc(-n2nnnc2SCC(=O)Nc2ccc(C)c(NC(=O)CC)c2)cc1 as the compound, how does the inhibition read?
A: 10.6% (inactive)

Q: For Cn1c(=O)c2c([nH]c(=O)n2Cc2cccc3ccccc23)n(C)c1=O, which inhibition is on record?
A: 11.4% (inactive)

Q: How did the inhibition turn out when O=c1[nH]c2ccccc2n2c(-c3ccccc3)nnc12 was run?
A: 82.1% (active)

Q: CC(C)(C)NC(=O)Cn1nc(-c2nccc3ccccc23)oc1=O was tested. Which inhibition did it give?
A: 2.81% (inactive)

Q: For COc1ccc(C2(C(=O)NCCn3nc(-c4cccs4)ccc3=O)CC2)cc1, which inhibition is on record?
A: 4.83% (inactive)

Q: With CCN1/C(=C\c2ccc3ccccc3[n+]2CC)Sc2cc(C)ccc21 as the compound, how does the inhibition read?
A: 88.5% (active)

Q: How did the inhibition turn out when COc1nc(C)c(CC(=O)NC2(c3cccc(F)c3)CCCC2)c(OC)n1 was run?
A: 13.3% (inactive)

Q: With CCCc1[nH]nc2c1C(c1ccc(Br)s1)C(C#N)=C(N)O2 (centres undefined) as the compound, how does the inhibition read?
A: 51.9% (active)

Q: With Cc1ccc(-c2nc(C)sc2CC(=O)O)cc1 as the compound, how does the inhibition read?
A: 8.08% (inactive)

Q: For Cc1cccc(C(=O)O)c1C[C@@H]1NCC[C@@H]2c3ccccc3N[C@@H]12, which inhibition is on record?
A: 46% (active)

Q: COc1ccc2[nH]c(=O)c(CN(Cc3ccco3)S(=O)(=O)c3c(C)ccc4nsnc34)cc2c1 was tested. Which inhibition did it give?
A: 46.1% (active)

Q: CCOc1ccc(OCC)c(NC(=O)CSc2nc3cc4c(cc3cc2C)OCO4)c1 was tested. Which inhibition did it give?
A: 15.2% (inactive)

Q: With CCCc1[nH]nc2c1C(C1CC=CCC1)C(C#N)=C(N)O2 (centres undefined) as the compound, how does the inhibition read?
A: 3.84% (inactive)

Q: For CCOc1ccc(C2C(C(=O)c3ccco3)=C(O)C(=O)N2CCOC)cc1OC (centres undefined), which inhibition is on record?
A: 8.68% (inactive)

Q: Cc1nn(CCC(=O)NC2(c3ccccc3)CCCC2)c(C)c1C was tested. Which inhibition did it give?
A: 7.61% (inactive)

Q: With CC(Nc1nc(N2CCOCC2)nc2ccccc12)c1ccccc1 (centres undefined) as the compound, how does the inhibition read?
A: 7.73% (inactive)

Q: Cc1cc(NC(=O)COC(=O)COc2ccc(Cl)cc2C)c([N+](=O)[O-])cc1C was tested. Which inhibition did it give?
A: 5.32% (inactive)

Q: With O=c1[nH]c2cc3c(cc2cc1C(c1nnnn1C1CCCCC1)N1CCCCC1)OCCO3 (centres undefined) as the compound, how does the inhibition read?
A: 6.82% (inactive)

Q: For COC(=O)c1ccccc1NC(=O)CSc1nnnn1C, which inhibition is on record?
A: 9.91% (inactive) and 10.9% (inactive)

Q: Cc1ccc(CNS(=O)(=O)c2cccc(S(=O)(=O)N3CCCC3)c2)cc1 was tested. Which inhibition did it give?
A: 10.8% (inactive)

Q: Cc1cccc2c(C(=O)Nc3cccc(C(=O)N4CCCCC4)c3)cc(=O)[nH]c12 was tested. Which inhibition did it give?
A: 4.42% (inactive)

Q: For CC1CCN(C(=O)CN(C)S(=O)(=O)c2ccc(F)cc2)CC1, which inhibition is on record?
A: 7.13% (inactive)

Q: With CCOc1ccc2[nH]c(=O)c(CN(Cc3ccc4c(c3)OCO4)C(=O)Nc3ccc(C)cc3)cc2c1 as the compound, how does the inhibition read?
A: 10.3% (inactive)

Q: Which inhibition does the source give for CC(C)(C)c1cnnn1-c1ccc(S(N)(=O)=O)cc1 here?
A: 3.83% (inactive)

Q: For O=C(O)Cc1sc(-c2ccccc2)nc1-c1cccs1, which inhibition is on record?
A: 43% (active)

Q: With CCOc1ccc(NC(=S)N(CCO)Cc2cc3c(C)cc(C)cc3[nH]c2=O)cc1 as the compound, how does the inhibition read?
A: 6.48% (inactive)

Q: With CCOC(=O)c1cnc2[nH]c3ccccc3n2c1=O as the compound, how does the inhibition read?
A: 4.64% (inactive)

Q: Which inhibition does the source give for COc1ccc(CNC(=O)C2C3CCC4(CN(CCc5ccccc5)C(=O)C24)O3)cc1 (centres undefined) here?
A: 8.25% (inactive)

Q: For COc1ccc(C2=NNC(c3cccnc3)=Nc3ccc(Br)cc32)cc1OC, which inhibition is on record?
A: 6.87% (inactive)

Q: Which inhibition does the source give for Cc1[nH]nc2c1C(c1ccc(OCC(=O)N3CCCC3)cc1)C(C#N)=C(N)O2 (centres undefined) here?
A: 10.8% (inactive)

Q: With O=C(c1ccc([N+](=O)[O-])cc1)[C@@H](Br)[C@@H](Br)c1ccnc2ccccc12 as the compound, how does the inhibition read?
A: 99.4% (active)

Q: CC(=O)Nc1cccc([N+](=O)[O-])c1 was tested. Which inhibition did it give?
A: 3.91% (inactive)

Q: COc1ccc(-c2cc(C(F)(F)F)nc(SCC(=O)N3CCCCC3C)n2)cc1 (centres undefined) was tested. Which inhibition did it give?
A: 52.4% (active)

Q: How did the inhibition turn out when COc1ccc(OCCCC(=O)Nc2nc(-c3ccc(OC)cc3)cs2)cc1 was run?
A: 12.9% (inactive)

Q: With CC(C)(C)C1=NN(CC(=O)NCCc2ccco2)C(=O)c2cc3ccccc3n2C1 as the compound, how does the inhibition read?
A: 11.5% (inactive)

Q: How did the inhibition turn out when Cc1cc(C)cc(-c2nnc(SCC(=O)N3c4ccccc4CC3C)o2)c1 (centres undefined) was run?
A: 15.9% (inactive)

Q: For CCCc1nc2ccccc2n1CC(O)COc1ccc(F)cc1 (centres undefined), which inhibition is on record?
A: 10.9% (inactive)

Q: CC(=O)Nc1ccc(-c2csc(NC=C3C(=O)OC(C)(C)OC3=O)n2)cc1 was tested. Which inhibition did it give?
A: 2.63% (inactive)
